Test [1] can be described thus: qHTS assay to identify aromatase inhibitors - cell viability counter screen (AID 743084).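 Also: cells stimulated with testosterone during compound exposure; nearly all actives have a fitted effect of over 55% in size.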 Also: potency is read from the fitted curve at half-maximal effect.
Test [2] deals with Aryl hydrocarbon receptor (Homo sapiens) (UniProt P35869). Put plainly: qHTS assay to identify small molecule that activate the aryl hydrocarbon receptor (AhR) signaling pathway (AID 743085).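 Also: HG2L7.5c1 human HepG2 liver cells with stably integrated DRE-driven firefly reporter; series mostly up to about 70 µM; nearly all actives have a fitted effect of over 15% in size.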 Summed up: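 Steps: seed HepG2-AhR-luc cells; allow 5 h at 37C; pin-transfer test compound or vehicle; incubate 24 h at 37C; add viability dye (30 min, 37C) and read fluorescence; add luciferase substrate (30 min, RT) and read luminescence.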

The nature of test [3]: qHTS assay to identify small molecule that activate the aryl hydrocarbon receptor (AhR) signaling pathway - cell viability counter screen (AID 743086).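 Also: HepG2 liver cells carrying the AhR DRE luciferase reporter; series mostly up to about 70 µM; nearly all actives have a fitted effect of over 45% in size.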 The method in brief: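 HepG2-AhR-luc (HG2L7.5c1) cells, 4000/well, were preincubated 5 h at 37C, exposed to compound in qHTS format for 24 hr at 37C, then given CellTiter-Fluor for 30 min; viability was read as fluorescence in the reporter wells.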

Test [4] has as its target Peroxisome proliferator-activated receptor gamma (Homo sapiens) (UniProt P37231). Put plainly: qHTS assay to identify small molecule agonists of the peroxisome proliferator-activated receptor gamma (PPARg) signaling pathway (AID 743094; active = well fitted activation curve with a large enough effect in the signal ratio in the repeat runs, not every such curve was filed as active; the % refers to the signal ratio). Summed up: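 Agonism was assessed in a beta-lactamase reporter system, HEK293H cells with a stably integrated UAS-bla construct under PPARg control; the 17 h treatment at 37C preceded a 1 h room-temperature FRET substrate read.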

Test [5] can be described thus: qHTS assay to identify small molecule antagonists of the peroxisome proliferator-activated receptor gamma (PPARg) signaling pathway - cell viability counter screen (AID 743194). Also: nearly all actives have a fitted effect of over 55% in size. Also: potency is read from the fitted curve at half-maximal effect. Summed up:
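PPARg-UAS-bla HEK293H cells were plated, rested 5 h at 37 C, then treated with compounds plus rosiglitazone (50 nM final) for 17 h at 37 C; viability was then read by CellTiter-Glo luminescence after 30 min at room temperature.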

A short description of test [6]: qHTS assay for small molecule agonists of the antioxidant response element (ARE) signaling pathway - cell viability counter screen (AID 743203; calls by dose curve; also: nearly all actives have a fitted effect of over 55% in size; also: potency is read from the fitted curve at half-maximal effect). The method in brief:
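ATP content via CellTiter-Glo luminescence served as the viability measure. Cells: ARE-bla HepG2, 2,000 per well. Exposure: 16 hrs, 37C/5% CO2.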

Test [7] in a line: qHTS assay to identify small molecule agonists of the peroxisome proliferator-activated receptor delta (PPARd) signaling pathway - cell viability counter screen (AID 743211). Also: nearly all actives have a fitted effect of over 55% in size. Also: potency is read from the fitted curve at half-maximal effect. Summed up:
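Viability of GeneBLAzer PPARd UAS-bla HEK293H cells was assessed after 17 h compound incubation at 37C, using CellTiter-Glo reagent added after the reporter read and luminescence recorded 30 min later.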

Test [8] concerns the target Peroxisome proliferator-activated receptor delta (Homo sapiens) (UniProt Q03181). Put plainly: qHTS assay to identify small molecule agonists of the peroxisome proliferator-activated receptor delta (PPARd) signaling pathway (AID 743212; calls by dose curve). Summed up: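 Beta-lactamase reporter read by fluorescence (LiveBLAzer B/G FRET, 2 h, room temperature). Test agents, in DMSO, incubated at 37 C with PPARd-bla HEK293H cells.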

Test [9] in a line: qHTS assay to identify small molecule antagonists of the peroxisome proliferator-activated receptor delta (PPARd) signaling pathway - cell viability counter screen (AID 743213). Also: nearly all actives have a fitted effect of over 50% in size. The method in brief: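 PPARd-bla HEK293H cells (3000/well) got compound plus 300 nM L165041 agonist for 17 h at 37 C. Viability in the same wells came from CellTiter-Glo luminescence after 30 min at room temperature.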

The target in test [10] is Peroxisome proliferator-activated receptor delta (Homo sapiens) (UniProt Q03181). Put plainly: qHTS assay to identify small molecule antagonists of the peroxisome proliferator-activated receptor delta (PPARd) signaling pathway (AID 743215; active = well fitted inhibition curve with a large enough effect in the signal ratio in the repeat runs, not every such curve was filed as active; the % refers to the signal ratio;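 also: cells stimulated with agonist L165041 at 300 nM final during compound exposure; series mostly up to about 62 µM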). The method in brief: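 Here, a reporter line (HEK293H, beta-lactamase under a UAS) measures PPARd signaling. Compounds are tested against agonist L165041 at 300 nM final concentration over 17 h at 37 C, with fluorescence read after substrate.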

For test [11], the target named is Bile acid receptor (Homo sapiens) (UniProt Q96RI1). Put plainly: qHTS assay to identify small molecule antagonists of the farnesoid-X-receptor (FXR) signaling pathway (AID 743217; active = well fitted inhibition curve with a large enough effect in the signal ratio in the repeat runs, not every such curve was filed as active; the % refers to the signal ratio). The method in brief: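 Test compounds are pin-transferred onto FXR-bla HEK 293T cells, then chenodeoxycholic acid is added at 50 uM final. After 16 h at 37 °C, LiveBLAzer B/G substrate is applied for 2 h at room temperature and fluorescence read.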

The target is the same in test [12]. Put plainly: qHTS assay to identify small molecule agonists of the farnesoid-X-receptor (FXR) signaling pathway (AID 743220; active = well fitted activation curve with a large enough effect in the signal ratio in the repeat runs, not every such curve was filed as active; the % refers to the signal ratio). Summed up: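 FXR-UAS-bla HEK 293T cells carrying a UAS-driven beta-lactamase reporter were plated for 5 h at 37C/5% CO2, then exposed to DMSO-dissolved Tox21 10K compounds for 16 h at 37C. A LiveBLAzer B/G FRET substrate was loaded for 2 h at room temperature before fluorescence reading.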

Test [13] in a line: qHTS assay to identify small molecule antagonists of the farnesoid-X-receptor (FXR) signaling pathway - cell viability counter screen (AID 743221; active = well fitted cell-killing curve with a large enough effect in the repeat runs, not every such curve was filed as active; also: nearly all actives have a fitted effect of over 50% in size). Summed up:
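Quantitative HTS of the Tox21 10K library run in parallel with the beta-lactamase reporter read. HEK 293T cells carrying a UAS-driven bla reporter got compound and 50 uM CDCA (final) for 16 h; ATP-based luminescence followed.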

Test [14] deals with Peroxisome proliferator-activated receptor gamma (Homo sapiens) (UniProt P37231). Put plainly: qHTS assay to identify small molecule antagonists of the peroxisome proliferator-activated receptor gamma (PPARg) signaling pathway (AID 743191; calls by dose curve; also: series mostly up to about 63 µM; nearly all actives have a fitted effect of over 30% in size). Summed up:
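GeneBLAzer PPARg UAS-bla HEK293H cells carrying a UAS-driven beta-lactamase reporter were plated at 3000 cells/well, preincubated 5 h at 37C, then given compound for 17 h at 37C; LiveBLAzer B/G FRET substrate was read after 1 h at room temperature.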

Test [15] in a line: qHTS assay for small molecule agonists of the antioxidant response element (ARE) signaling pathway (AID 743202; active = well fitted activation curve with a large enough effect in the signal ratio in the repeat runs, not every such curve was filed as active; the % refers to the signal ratio; also: potency is read from the fitted curve at half-maximal effect). Summed up: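 Following a 16 h, 37 C exposure of reporter HepG2 cells (ARE-driven beta-lactamase, 2,000 cells/well) to compounds, FRET substrate was applied for 2 h at room temperature and fluorescence intensity recorded.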
A short description of test [16]: qHTS assay for small molecule activators of the heat shock response signaling pathway (AID 743210; active = well fitted activation curve with a large enough effect in the signal ratio in the repeat runs, with a control signal flat, not every such curve was filed as active; the % refers to the signal ratio; also: series mostly up to about 63 µM). The method in brief: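 Heat shock element–beta-lactamase HeLa reporter cells; qHTS with compounds for 5 h at 37 C; detection by FRET substrate fluorescence after 2.5 h at RT.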
A short description of test [17]: qHTS assay to identify small molecule agonists of the farnesoid-X-receptor (FXR) signaling pathway - cell viability counter screen (AID 743218). Also: nearly all actives have a fitted effect of over 45% in size. Summed up:
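Quantitative HTS counter screen measuring ATP-based viability via CellTiter-Glo luminescence in HEK 293T cells carrying a UAS-driven beta-lactamase reporter, after 16 h compound exposure at 37 C.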

For test [18], the target named is Vitamin D3 receptor (Homo sapiens) (UniProt P11473). Put plainly: qHTS assay to identify small molecule agonists of the vitamin D receptor (VDR) signaling pathway (AID 743222; calls by dose curve). Summed up:
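Tox21 cell reporter format: VDR-bla line, 16 h compound exposure in 5% CO2 at 37C, then fluorescence intensity after 2 h with LiveBLAzer B/G FRET substrate.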

The nature of test [19]: qHTS assay for small molecule activators of the heat shock response signaling pathway - cell viability counter screen (AID 743209). Also: nearly all actives have a fitted effect of over 50% in size. The method in brief:
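Compounds dissolved in DMSO were added to overnight-plated HSE-bla HeLa cells and left 5 h at 37 C. Cell viability was quantified by luminescence using CellTiter-Glo.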

The target in test [20] is Vitamin D3 receptor (Homo sapiens) (UniProt P11473). Put plainly: qHTS assay to identify small molecule antagonists of the vitamin D receptor (VDR) signaling pathway (AID 743223; active = well fitted inhibition curve with a large enough effect in the signal ratio in the repeat runs, not every such curve was filed as active; the % refers to the signal ratio). The method in brief:
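Fluorescence from LiveBLAzer B/G FRET substrate, read after 2 h at room temperature, reflects beta-lactamase reporter activity in VDR-bla cells treated 16 h at 37C with compounds and agonist 1alpha,25-dihydroxyvitamin D3 (3 nM final).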

Several values for one entry are separate records, joined by “and”; a condition that tells them apart may be missing. Identical values can stand only once. Inconclusive results are not listed. Activity calls are given as the source filed them. Unless noted, calls follow the shape of the dose curve; as a rule, active = well fitted curve in the direction sought with a large enough effect in the repeat runs; inconclusive = weak or mixed curves; inactive = no such curve, though single readings can be large; an effect the other way counts as inactive or inconclusive.

Sequence of Peroxisome proliferator-activated receptor delta (Homo sapiens) (Q03181 whole entry, looked up): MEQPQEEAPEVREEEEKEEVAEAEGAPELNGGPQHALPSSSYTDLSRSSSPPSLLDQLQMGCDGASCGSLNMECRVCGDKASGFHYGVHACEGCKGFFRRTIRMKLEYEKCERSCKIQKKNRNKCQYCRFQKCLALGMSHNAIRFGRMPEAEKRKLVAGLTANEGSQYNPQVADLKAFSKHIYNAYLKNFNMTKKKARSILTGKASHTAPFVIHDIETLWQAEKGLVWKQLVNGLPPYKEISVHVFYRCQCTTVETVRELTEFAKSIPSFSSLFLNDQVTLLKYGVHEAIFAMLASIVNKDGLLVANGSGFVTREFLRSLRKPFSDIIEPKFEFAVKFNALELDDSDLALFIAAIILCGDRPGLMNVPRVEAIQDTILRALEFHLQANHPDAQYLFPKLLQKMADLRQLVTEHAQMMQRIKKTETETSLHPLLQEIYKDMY
Sequence of Vitamin D3 receptor (Homo sapiens) (P11473 whole entry, looked up): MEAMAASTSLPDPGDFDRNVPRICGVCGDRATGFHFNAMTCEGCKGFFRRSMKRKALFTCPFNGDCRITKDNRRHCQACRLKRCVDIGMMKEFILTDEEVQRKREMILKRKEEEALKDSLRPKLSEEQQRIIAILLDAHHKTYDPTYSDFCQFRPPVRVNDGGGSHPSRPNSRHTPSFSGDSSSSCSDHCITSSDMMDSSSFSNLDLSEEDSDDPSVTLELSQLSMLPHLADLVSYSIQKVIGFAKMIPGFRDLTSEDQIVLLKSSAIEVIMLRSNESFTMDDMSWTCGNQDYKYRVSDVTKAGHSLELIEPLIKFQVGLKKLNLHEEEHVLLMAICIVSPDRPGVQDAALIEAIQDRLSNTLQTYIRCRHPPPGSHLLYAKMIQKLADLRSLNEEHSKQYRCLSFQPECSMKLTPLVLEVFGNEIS
Sequence of Aryl hydrocarbon receptor (Homo sapiens) (P35869 whole entry, looked up): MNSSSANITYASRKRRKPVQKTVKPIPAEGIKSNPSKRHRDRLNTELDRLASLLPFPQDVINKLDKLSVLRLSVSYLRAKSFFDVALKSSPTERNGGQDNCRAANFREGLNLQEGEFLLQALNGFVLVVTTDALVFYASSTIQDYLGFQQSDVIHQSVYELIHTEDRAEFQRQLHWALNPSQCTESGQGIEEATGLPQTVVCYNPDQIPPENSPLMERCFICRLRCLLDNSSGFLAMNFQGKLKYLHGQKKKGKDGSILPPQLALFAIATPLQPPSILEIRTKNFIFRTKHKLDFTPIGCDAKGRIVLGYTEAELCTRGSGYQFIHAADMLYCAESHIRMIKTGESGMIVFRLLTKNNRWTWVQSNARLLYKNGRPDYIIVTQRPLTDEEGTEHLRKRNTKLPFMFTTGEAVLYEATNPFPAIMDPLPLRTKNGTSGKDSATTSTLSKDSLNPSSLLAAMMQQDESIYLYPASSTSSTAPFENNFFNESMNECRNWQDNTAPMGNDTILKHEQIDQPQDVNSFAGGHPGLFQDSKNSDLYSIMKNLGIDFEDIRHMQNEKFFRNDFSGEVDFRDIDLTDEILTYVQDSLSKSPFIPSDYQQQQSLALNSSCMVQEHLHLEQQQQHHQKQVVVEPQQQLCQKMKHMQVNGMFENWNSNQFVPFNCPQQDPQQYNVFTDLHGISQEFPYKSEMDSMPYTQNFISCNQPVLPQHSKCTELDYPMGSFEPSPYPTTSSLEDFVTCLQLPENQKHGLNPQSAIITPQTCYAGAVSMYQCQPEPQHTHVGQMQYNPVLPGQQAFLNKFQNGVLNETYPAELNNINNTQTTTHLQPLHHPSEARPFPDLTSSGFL
Sequence of Peroxisome proliferator-activated receptor gamma (Homo sapiens) (P37231 whole entry, looked up): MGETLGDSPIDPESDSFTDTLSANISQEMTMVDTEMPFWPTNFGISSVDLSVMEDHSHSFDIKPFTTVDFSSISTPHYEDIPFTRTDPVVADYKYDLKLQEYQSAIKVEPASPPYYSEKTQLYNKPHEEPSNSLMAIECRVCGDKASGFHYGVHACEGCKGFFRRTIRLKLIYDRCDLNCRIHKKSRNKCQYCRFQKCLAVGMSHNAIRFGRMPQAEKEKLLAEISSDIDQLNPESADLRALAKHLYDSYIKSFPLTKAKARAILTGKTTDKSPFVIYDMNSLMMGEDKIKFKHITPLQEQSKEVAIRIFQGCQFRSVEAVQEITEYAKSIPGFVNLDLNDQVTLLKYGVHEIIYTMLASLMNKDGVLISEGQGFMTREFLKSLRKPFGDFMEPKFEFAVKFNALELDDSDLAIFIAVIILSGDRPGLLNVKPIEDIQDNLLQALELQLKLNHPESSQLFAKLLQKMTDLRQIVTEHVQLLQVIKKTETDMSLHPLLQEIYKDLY
Sequence of Bile acid receptor (Homo sapiens) (Q96RI1 whole entry, looked up): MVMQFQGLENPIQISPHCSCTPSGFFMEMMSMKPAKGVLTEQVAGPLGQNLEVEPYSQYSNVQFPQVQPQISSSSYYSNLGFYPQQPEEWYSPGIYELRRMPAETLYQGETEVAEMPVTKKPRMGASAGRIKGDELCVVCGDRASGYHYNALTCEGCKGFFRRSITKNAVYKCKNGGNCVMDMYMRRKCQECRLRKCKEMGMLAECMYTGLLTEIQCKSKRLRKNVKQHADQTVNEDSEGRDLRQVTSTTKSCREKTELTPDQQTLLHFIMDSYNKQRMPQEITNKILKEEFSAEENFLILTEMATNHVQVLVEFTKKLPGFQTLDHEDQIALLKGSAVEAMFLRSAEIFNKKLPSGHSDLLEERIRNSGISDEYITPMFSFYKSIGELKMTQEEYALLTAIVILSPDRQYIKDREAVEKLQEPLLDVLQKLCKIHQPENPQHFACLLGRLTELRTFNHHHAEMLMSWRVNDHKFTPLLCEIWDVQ

For `O=C1CCCCCCCCCCCCCCCO1`, the Potency result in test [1], in test [2], in test [3], in test [4], in [5] and in [6] was “inactive” throughout. Also, the Potency entry in test [7], in test [8], in test [9], in test [10], in test [11] and in [12] was “inactive” in each case. Besides, the Potency result in test [13] was “inactive”.

With `Cc1cc(-c2ccc(N=Nc3cc(S(=O)(=O)O)c4ccccc4c3N)c(C)c2)ccc1N=Nc1cc(S(=O)(=O)O)c2ccccc2c1N`, the Potency result in test [1], in test [2], in [3], in [14], in test [5] and in test [6] was “inactive” in each case. The Potency result in test [16], in [8], in test [17], in [13] and in [18] was “inactive” in each case. In addition, the Potency in [15] was 12.3 µM (active).

For `CC1(C)CCC[C@]2(C)[C@H]3CC(=O)O[C@]3(C)CC[C@@H]12`, the Potency result in test [1], in test [2], in [3], in test [4], in [6] and in test [19] was “inactive” each time. For the same compound, the Potency entry in test [16], in test [7], in [8], in test [9], in test [10] and in test [17] was “inactive” each time. For the same compound, the Potency result in test [12] and in [13] was “inactive” throughout.

Regarding `C[Si](Cl)(c1ccccc1)c1ccccc1`, the Potency entry in test [1], in [2], in test [3], in [4], in test [6] and in test [19] was “inactive” in each case. Besides, the Potency entry in [7], in [8], in test [9], in [10], in [11] and in test [17] was “inactive” each time. In addition, the Potency result in test [12], in test [13], in [18] and in [20] was “inactive” in each case.

Take `O=C1c2ccccc2C(=O)N1SC1CCCCC1`: the Potency in test [1] was 27.3 µM (active) and 24.3 µM (active); in test [5], 54.9 µM (active); in test [6], 48.5 µM (active) and 34.4 µM (active); in test [7] it was 48.9 µM (active) and 49 µM (active). The Potency entry in [2], in test [3], in test [17], in test [12], in test [13] and in [18] was “inactive” in each case.

On to `FC(F)(F)c1cccc(Cl)c1`, for which the Potency entry in [1], in test [2], in test [3], in test [5], in test [15] and in test [6] was “inactive” each time. For the same compound, the Potency entry in test [19], in [7], in [8], in test [9], in test [10] and in test [17] was “inactive” in each case. In addition, the Potency entry in test [12] and in [13] was “inactive” in each case.

The values are drawn from PubChem BioAssay (Tox21).
